Only some compounds are listed: those with a hit (about 2.6% of all), similar ones and a draw of the others.
SIAE primary: inhibitors of human sialic acid acetylesterase SIAE; Q9HAT2; SIAE FP-Rh probe binding, fluorescence polarization; inhibition, % at 9.66 µM; 0.69% of 370,000 active; AID 1053197;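 active = inhibition above a cutoff: mean of compounds within the control limits plus 3 SD of those, cut at about 17% in these data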;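 note: 0% = plate median of compound wells and 100% = probe without SIAE protein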
PME-1 inh: PME-1 (human) inhibition. Q9Y570. inhibition, % at 5.9 µM. recombinant PME-1, FP-Rh probe fluorescence polarization. 0.53% of 320,000 active. AID 2130;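 active = inhibition above the campaign mean of all compounds plus 3 SD, cut at about 26% in these data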;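 note: competitive labeling of PME-1 active site by serine hydrolase directed probe; 0% = PME-1 with DMSO and 100% = wells lacking PME-1 enzyme; inhibitors block probe labeling so polarization falls and inhibition rises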
Target sequence (Q9Y570 whole entry, looked up): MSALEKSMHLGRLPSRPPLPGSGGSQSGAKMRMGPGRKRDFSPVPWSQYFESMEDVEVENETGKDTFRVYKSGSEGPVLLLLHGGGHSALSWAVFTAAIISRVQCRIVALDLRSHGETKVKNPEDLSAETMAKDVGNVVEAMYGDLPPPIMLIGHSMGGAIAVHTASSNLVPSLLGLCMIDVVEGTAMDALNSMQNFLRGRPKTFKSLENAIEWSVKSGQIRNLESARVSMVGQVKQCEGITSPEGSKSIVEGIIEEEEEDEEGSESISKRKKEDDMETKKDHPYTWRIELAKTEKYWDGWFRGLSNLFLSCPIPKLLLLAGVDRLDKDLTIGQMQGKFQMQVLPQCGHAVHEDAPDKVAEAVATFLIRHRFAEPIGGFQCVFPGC
Fam108B counter: counter-screen for RBBP9 inhibitors: inhibitors of mouse Fam108B | recombinant Fam108B, FP-Rh probe fluorescence polarization | inhibition, % at 9.51 µM | 0.33% of 300,000 active | AID 1947;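 active = inhibition above the screen mean inhibition plus 3 SD, computed separately per campaign, cut at about 18% in these data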;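 note: inhibitors lower polarization as less probe binds the enzyme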
TCR-CD3 inh: inhibitors of human TCR-CD3 interaction | inhibition, % at 9.4 µM | 0.37% of 360,000 active | TAMRA-labeled TCR probe fluorescence, biochemical | AID 651800; in the data active = inhibition above about 19%;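 note: recombinant mutant TCR 2C K166C tagged with TAMRA read by polarization; 0% = receptor in buffer alone and 100% = receptor with positive control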
PRMT1 FP inh: PRMT1 (human) inhibition, primary screen. recombinant PRMT1, activity-based probe fluorescence polarization. inhibition, % at 2.79 µM. 1.3% of 370,000 active. AID 652257;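 active = inhibition above about 21% made by adding two undisclosed values, limit read from the data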
PAD4 FP inh: blocks human protein arginine deiminase 4. Q9UM07. recombinant PAD4, RCA probe fluorescence polarization. inhibition, % at 6.36 µM. 0.41% of 330,000 active;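 active = percent inhibition above a cutoff equal to the mean of all tested compounds plus 3 SD, cut at about 15% in these data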;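 note: 0% = PAD4 with RCA probe and DMSO and 100% = probe without PAD4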
SIAE confirm: human SIAE inhibition, confirmation; 13% of 2,300 active; SIAE FP-Rh activity-based probe, fluorescence polarization; inhibition, % at 9.66 µM; shares compounds with SIAE primary;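 active = mean inhibition of the replicates above the hit cutoff set in the primary screen, cut at about 17% in these data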;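 note: 0% = SIAE with DMSO and probe and 100% = probe without SIAE; inhibitors lower polarization as more probe stays unbound to SIAE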
An asterisk follows results filed as active; / = not tested or not shown; + = active, no number.

SMILES | SIAE primary | PME-1 inh | Fam108B counter | TCR-CD3 inh | PRMT1 FP inh | PAD4 FP inh | SIAE confirm
Cc1cccc(NC(=O)CN2C(=O)N/C(=C/c3cc(C)n(C(C)C)c3C)C2=O)c1 | 23* | 2 | -3 | 5 | 0 | -2 | 1
CCC(=O)Nc1ccc2c(c1)C(=O)N(C)[C@@H]1CC[C@@H](CC(=O)NCCN3CCCCC3)O[C@H]1CO2 | -4 | / | / | / | 3 | / | /
C[C@H](CO)N1C[C@H](C)[C@@H](CN(C)S(=O)(=O)c2ccccc2)Oc2ccc(NC(=O)Nc3ccc4c(c3)OCO4)cc2C1=O | 19* | / | / | 8 | 0 | 0 | 2
COC(=O)[C@@H]1[C@H](O[Si](C)(C)C(C)(C)C)[C@H]2O[C@H]2C[C@H]1S(=O)(=O)c1ccccc1 | 2 | / | / | / | 10 | / | /
CCOc1ccc(NC(=O)CCC(=O)Nc2cc(OC)c(NC(=O)c3ccco3)cc2OC)cc1 | 19* | 2 | 4 | 4 | 3 | -3 | 7
O=C(CSc1nnc(-c2ccc(F)cc2)o1)N1CCCC1 | 21* | -3 | 2 | 2 | -1 | -5 | -4
CCCCN(CC)CCCNC(=O)c1cn(C)c(=O)c2c1c1ccccc1n2C | 19* | 3 | -2 | -4 | -1 | 4 | -3
CCc1ccccc1NC(=O)c1onc(C)c1Cl | 32* | 0 | -2 | 3 | -5 | -6 | -2
CN1CCC(=NNC(=O)CN(c2cccc([N+](=O)[O-])c2)S(=O)(=O)c2ccccc2)CC1 | 23* | 0 | 1 | 6 | -6 | 0 | -1
Oc1ccc(CCNc2c3ccccc3nc3ccccc23)cc1O | 19* | -25 | 18 | 21* | 12 | 1 | 29*
Cc1nc2c3ccccc3nc(NNC(=O)CCC(=O)N3CCC(C)CC3)n2n1 | 23* | -8 | 0 | -4 | -1 | 3 | 3
O=C1N=c2ccc(Br)cc2=C1c1sc(=S)n(NS(=O)(=O)c2ccccc2)c1O | 12 | -2 | 1 | 13 | 8 | -4 | /
CC(C)C(=O)Nc1cc2c(cc1C(=O)c1ccccc1)OCCO2 | -1 | -2 | 1 | -3 | 3 | 1 | /
C=CCN1C(=O)[C@@H](CC(=O)NCCCOC)[C@]2(C(=O)OCC)CCCCC/C=C/12 | 0 | / | / | / | 2 | / | /
Cc1nc(Cl)c(N=Cc2cccc([N+](=O)[O-])c2)c(Cl)n1 | 18* | -1 | 0 | 3 | -7 | -2 | 0
CCOc1ccc(/C=C2/SC(=O)NC2=S)cc1 | + | 5 | 9 | 2 | 13 | -1 | -11
COc1ccccc1N=Cc1c(C)[nH]n(-c2ccc(C)cc2C)c1=O | 6 | 5 | 3 | -4 | 1 | -6 | /
Cc1ccc(OCCn2cc(/C(N)=N/O)c3ccccc32)cc1C | 20* | 8 | 3 | 3 | -2 | 1 | 9
O=C(C1CCCN1S(=O)(=O)c1ccccc1[N+](=O)[O-])N1CCc2ccccc2C1 (centres undefined) | 1 | / | / | / | 3 | / | /
O=C(O)CCCCCCNC(=O)c1cncc(O)c1 | 23* | 1 | 3 | 8 | -2 | 3 | -2
COc1ccc(CCNS(=O)(=O)c2c(C)n[nH]c2C)cc1 | 2 | / | / | / | 3 | / | /
O=C(CSc1ncnc2scc(-c3ccc(Cl)cc3)c12)Nc1ccccc1-c1ccccc1 | -3 | / | / | / | 6 | / | /
CCCC1CCC2(CC1)CCC2OC(=O)Nc1cccc(Cl)c1 (centres undefined) | 5 | / | / | / | -4 | / | /
CC(C)NCC(=O)NC12CC3CC(CC(C3)C1)C2 | 21* | 4 | -3 | -5 | -1 | 1 | 8
COc1ccc(C(=O)CSc2nnc(-c3ccccc3)n2-c2ccc(Cl)cc2)cc1 | 2 | / | / | / | 2 | / | /
SMILES | SIAE primary | PME-1 inh | Fam108B counter | TCR-CD3 inh | PRMT1 FP inh | PAD4 FP inh | SIAE confirm
CCOC(=O)CN1CC23C=CC(O2)C(C(=O)Nc2cc(OC)ccc2OC)C3C1=O (centres undefined) | 17* | -3 | -3 | -9 | 0 | -5 | -7
COc1ccc(OC)c(Nc2nc(-c3cccs3)cs2)c1 | 20* | 9 | 14 | 0 | 3 | -2 | 2
COc1ccc(-c2noc(C3CCCN(C(=O)Nc4cccc(C)c4)C3)n2)cc1 (centres undefined) | 0 | / | / | / | 4 | / | /
CCCCCCCCNS(=O)(=O)CC1NCc2cc(OC)ccc21 (centres undefined) | -8 | / | / | / | 3 | / | /
COc1ccc(/C=N\NC(=S)SCN2C(=O)C3CCC(C)(C2=O)C3(C)C)cc1 (centres undefined) | -3 | -4 | 3 | 4 | 6 | 5 | /
CN(C)c1ccc(NC(=O)c2cn(-c3ccccc3)nc2-c2cccs2)cc1 | 25* | 21 | 7 | 2 | 3 | -5 | 19*
